The text below walks through data of PubChem BioAssay (Tox21).

Several values for one entry are separate records, joined by “and”; a condition that tells them apart may be missing. Equal values may be shown once. Records with an inconclusive call do not appear. Where a call stands in place of a potency, no number is given. The source holds several records for some structures; these can differ, active in one and inactive in another. Activity calls are given as the source filed them. Unless noted, calls follow the shape of the dose curve; as a rule, active = well fitted cell-killing curve with a large enough effect in the repeat runs; inconclusive = weak or mixed curves; inactive = flat fitted curve, though single readings scatter.
Potency is read from the fitted curve at half-maximal effect.

Estrogen receptor (Homo sapiens), sequence (P03372 whole entry, looked up): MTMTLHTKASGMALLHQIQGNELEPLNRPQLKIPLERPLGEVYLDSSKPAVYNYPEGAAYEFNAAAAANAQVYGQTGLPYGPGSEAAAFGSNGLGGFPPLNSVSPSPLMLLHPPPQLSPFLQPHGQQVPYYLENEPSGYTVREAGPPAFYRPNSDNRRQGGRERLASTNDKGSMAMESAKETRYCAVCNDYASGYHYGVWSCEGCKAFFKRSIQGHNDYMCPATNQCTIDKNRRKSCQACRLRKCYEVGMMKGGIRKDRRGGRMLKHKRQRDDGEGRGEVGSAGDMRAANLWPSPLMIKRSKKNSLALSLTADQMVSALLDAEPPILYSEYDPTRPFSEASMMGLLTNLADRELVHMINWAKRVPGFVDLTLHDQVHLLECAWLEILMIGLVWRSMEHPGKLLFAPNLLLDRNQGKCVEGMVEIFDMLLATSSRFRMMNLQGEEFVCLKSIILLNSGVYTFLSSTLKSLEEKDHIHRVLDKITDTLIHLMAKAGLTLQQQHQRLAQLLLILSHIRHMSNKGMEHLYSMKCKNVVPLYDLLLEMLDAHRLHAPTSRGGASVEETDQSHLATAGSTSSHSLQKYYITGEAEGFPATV

Test system in one assay: not listed separately
As to the kind of experiment: qHTS assay to identify small molecule antagonists of the estrogen receptor beta (ER-beta) signaling pathway - cell viability counter screen (AID 1259382). Also: nearly all actives have a fitted effect of over 55% in size.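 As to activity change, negative = cytotoxicity: HEK293T cells carrying ER-beta-UAS-bla reporter stimulated with estradiol.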 As to conditions: ER-beta-UAS-bla HEK293T viability, CellTiter-Glo luminescence, 16 h; series mostly up to 92.4 µM. The method in brief: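 CellTiter-Glo ATP luminescence measured after the LiveBLAzer read in the same wells; ER-beta-UAS-bla HEK293T cells, 16 hr compound treatment with 1nM 17-beta-estradiol agonist at 37C, 5% CO2.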
A general note: Quantitative high-throughput screening tests each substance at several concentrations.
Take `CCCCCCCCCCCCCCn1cc[n+](C)c1`: the Potency is 34.4 µM (active) and 34 µM (active) and inactive.
The same measure, in the same setting: under `O=c1c2ccccc2c(=O)c2c1cc(Cl)c1[nH]c3c([nH]c12)c(Cl)cc1c(=O)c2ccccc2c(=O)c13` stands “inactive”; under `CC(Cc1ccc(OCC(=O)O)cc1)NCC(O)c1csc(C(F)(F)F)n1` (configuration not stated), “inactive”.
As for `CCC(C)Br` (configuration not stated), the Potency entry was “inactive”.
Same read-out and setting: then `O=[N+]([O-])c1ccccc1-c1ccccc1`, with “inactive”.
Same read-out and setting: then `CCN(CC)C(=S)S`, with 12.1 µM (active); and `CC(=O)[O-].CC(=O)[O-].CC(=O)[O-].[Cr+3]`, with “inactive”; and `CCCCON=O`, with “inactive”.
On the same count and under the same terms, then `C[C@@H]1CC2=CC(=O)CC[C@@H]2[C@H]2CC[C@@]3(C)[C@@H](CC[C@]3(C)O)[C@@H]21`, with “inactive”; and `CCNS(=O)(=O)C(F)(F)C(F)(F)C(F)(F)C(F)(F)C(F)(F)C(F)(F)C(F)(F)C(F)(F)F`, with “inactive”; and `OCC(Br)CBr` (configuration not stated), with “inactive”.
Take `[O]=[Cr][O][Cr]=[O]`: the Potency entry is “inactive”.
The same measure, in the same setting: then `CC(=O)[O-].CC(=O)[O-].O.O.[Zn+2]`, with “inactive”; and `CC1=C2C[C@H]3[C@@H](CC=C4C[C@@H](O)CC[C@@]43C)[C@@H]2CC[C@]12O[C@@H]1C[C@H](C)CN[C@H]1[C@H]2C`, with “inactive”.
Regarding `Oc1cc(Cl)c(Cl)c(Cl)c1Cl`, the Potency entry was “inactive”.
As to `CCCCC(CC)COC(=O)c1ccccc1C(=O)OCC(CC)CCCC` (configuration not stated), the Potency result is “inactive”.
With `CN1C(=O)[C@@H](NC(=O)c2cc3ccccc3[nH]2)N=C(c2ccccc2)c2ccccc21`, the Potency result is “inactive”.
Take `[Cl-].[Cl-].[Cl-].[Yb+3]`: the Potency result was “inactive”.
Same read-out and setting: under `CSC(=O)c1c(C(F)F)nc(C(F)(F)F)c(C(=O)SC)c1CC(C)C` stands “inactive”.
On the same count and under the same terms, then `C[C@H]1[C@H](c2ccc(Cl)cc2)SC(=O)N1C(=O)NC1CCCCC1`, with “inactive”; and `CNC(C)(C)Cc1ccccc1`, with “inactive”; and `CCN(CC)CCN1C(=O)CN=C(c2ccccc2F)c2cc(Cl)ccc21`, with “inactive”.
On to `CC(=O)C(Cl)C(=O)N(C)C` (configuration not stated), for which the Potency entry is “inactive”.
Still for that read-out and setting: under `CCC(C)Nc1c([N+](=O)[O-])cc(C(C)(C)C)cc1[N+](=O)[O-]` (configuration not stated) stands “inactive”; under `CCn1cc[n+](C)c1` (tested in a mixture with another compound), “inactive”; under `CCC1COC(Cn2cncn2)(c2ccc(Cl)cc2Cl)O1` (configuration not stated), “inactive”.
Take `O=[N+]([O-])c1ccc(CCl)cc1`: the Potency result is “inactive”.
For `CC(C)N(C(=O)SC/C(Cl)=C/Cl)C(C)C`, the Potency entry is “inactive”.
Same read-out and setting: then `O.O.O.O=C([O-])[C@H]([O-])[C@@H]([O-])C(=O)[O-].O=C([O-])[C@H]([O-])[C@@H]([O-])C(=O)[O-].[K+].[K+].[Sb+3].[Sb+3]`, with “inactive”; and `c1ccc(Nc2ccc(Nc3ccccc3)cc2)cc1`, with “inactive”; and `COc1ccc(Cc2nccc3cc(OC)c(OC)cc23)cc1OC`, with “inactive”.
Still for that read-out and setting: under `CCCCCCC[CH2][Sn]([Cl])([Cl])[CH2]CCCCCCC` stands “inactive”; under `N#Cc1ccc(N(CC(N)=O)CC(F)(F)F)cc1C(F)(F)F`, “inactive”; under `ClC1=C(Cl)[C@]2(Cl)[C@@H]3[C@H]4C[C@H]([C@@H]5O[C@H]45)[C@@H]3[C@@]1(Cl)C2(Cl)Cl`, “inactive”.
Turning to `CC(=O)[O-].CC(=O)[O-].CC(=O)[O-].[Sb+3]`, the activity change, negative = cytotoxicity is -1.85% [at 3.27 µM] (inactive).

The next assay has as its target Estrogen receptor (Homo sapiens) (UniProt P03372). The experiment in a line: qHTS assay to identify small molecule agonists of the estrogen receptor alpha (ER-alpha) signaling pathway in the presence of an antagonist (AID 1259383; calls by dose curve; also: nearly all actives have a fitted effect of over 15% in size). As to conditions: VM7Luc4E2 cells, ERE-luciferase, +ICI-182,780, 22 h; series mostly up to 92.4 µM. The method in brief:
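Luminescent ERE-luciferase reporter, VM7Luc4E2 cells (endogenous ER-alpha); 10.0nM ICI-182,780 final; 15-point compound titration; 22hr at 37C; ONE-Glo, 30min RT.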
For the compound `CCCCCCCCCCCCCCn1cc[n+](C)c1`, the Potency entry is “inactive”.
Same read-out and setting: then `O=c1c2ccccc2c(=O)c2c1cc(Cl)c1[nH]c3c([nH]c12)c(Cl)cc1c(=O)c2ccccc2c(=O)c13`, with “inactive”; and `CC(Cc1ccc(OCC(=O)O)cc1)NCC(O)c1csc(C(F)(F)F)n1` (configuration not stated), with “inactive”; and `O=[N+]([O-])c1ccccc1-c1ccccc1`, with “inactive”.
On the same count and under the same terms, then `CCN(CC)C(=S)S`, with “inactive”; and `Cc1c([N+](=O)[O-])c(C)c([N+](=O)[O-])c(C(C)(C)C)c1[N+](=O)[O-]`, with “inactive”.
`OCC(Br)CBr` (configuration not stated): the Potency result is “inactive”.
`[O]=[Cr][O][Cr]=[O]`: the Potency result was “inactive”.
With `CC1=C2C[C@H]3[C@@H](CC=C4C[C@@H](O)CC[C@@]43C)[C@@H]2CC[C@]12O[C@@H]1C[C@H](C)CN[C@H]1[C@H]2C`, the Potency entry is “inactive”.
For the compound `Oc1cc(Cl)c(Cl)c(Cl)c1Cl`, the Potency result was “inactive”.
`CCCCC(CC)COC(=O)c1ccccc1C(=O)OCC(CC)CCCC` (configuration not stated): the Potency is 27.3 µM (active).
Same read-out and setting: then `CSC(=O)c1c(C(F)F)nc(C(F)(F)F)c(C(=O)SC)c1CC(C)C`, with “inactive”.
Take `CN(C)c1ccc(N)cc1`: the Potency entry was “inactive”.
On the same count and under the same terms, then `C[C@H]1[C@H](c2ccc(Cl)cc2)SC(=O)N1C(=O)NC1CCCCC1`, with “inactive”.
Same read-out and setting: then `CCN(CC)CCN1C(=O)CN=C(c2ccccc2F)c2cc(Cl)ccc21`, with “inactive”.
On to `CC(=O)C(Cl)C(=O)N(C)C` (configuration not stated), for which the Potency entry was “inactive”.
Same read-out and setting: then `CCC(C)Nc1c([N+](=O)[O-])cc(C(C)(C)C)cc1[N+](=O)[O-]` (configuration not stated), with “inactive”.
The same measure, in the same setting: under `CCC1COC(Cn2cncn2)(c2ccc(Cl)cc2Cl)O1` (configuration not stated) stands “inactive”; under `O=[N+]([O-])c1ccc(CCl)cc1`, “inactive”.
In the case of `CC(C)N(C(=O)SC/C(Cl)=C/Cl)C(C)C`, the Potency entry was “inactive”.
For `O.O.O.O=C([O-])[C@H]([O-])[C@@H]([O-])C(=O)[O-].O=C([O-])[C@H]([O-])[C@@H]([O-])C(=O)[O-].[K+].[K+].[Sb+3].[Sb+3]`, the Potency result was “inactive”.
Consider `c1ccc(Nc2ccc(Nc3ccccc3)cc2)cc1`, for which the Potency is 54.3 µM (active).
Turning to `CCCCCCC[CH2][Sn]([Cl])([Cl])[CH2]CCCCCCC`, the Potency result was “inactive”.
Consider `CC(C)N(C(=O)CCl)c1ccccc1`, for which the Potency entry is “inactive”.
Still for that read-out and setting: under `N#Cc1ccc(N(CC(N)=O)CC(F)(F)F)cc1C(F)(F)F` stands “inactive”; under `Oc1cccc(Cl)c1Cl`, “inactive”.
Same read-out and setting: then `ClC1=C(Cl)[C@]2(Cl)[C@@H]3[C@H]4C[C@H]([C@@H]5O[C@H]45)[C@@H]3[C@@]1(Cl)C2(Cl)Cl`, with “inactive”.
